The values below come from PubChem BioAssay (NCATS).

The nature of experiment [1]: Quantitative High-Throughput drug screen in 47 multiple myeloma cell lines against the NCATS MIPE library collection: Karpas25_ECACC cell viability assay (AID 1918968; also: nearly all actives have a fitted effect of over 35% in size). The procedure, abridged: (§1)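 Viability readout: CellTiter-Glo luminescence following 5 min room-temperature incubation with reagent. Prior exposure: 48 h, 37C, humidified 5% CO2, 500 cells per well.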
A short description of experiment [2]: Quantitative High-Throughput drug screen in 47 multiple myeloma cell lines against the NCATS MIPE library collection: KMS12BM_JCRB cell viability assay (AID 1918971). Also: nearly all actives have a fitted effect of over 35% in size. The procedure, abridged: (§2)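 Luminescent ATP measurement with CellTiter-Glo gives viability, scaled between DMSO-only wells (100%) and media-only wells (0%). Cells, 500 per well, faced library compounds for 48 hours at 37C.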

A short description of experiment [3]: Quantitative High-Throughput drug screen in 47 multiple myeloma cell lines against the NCATS MIPE library collection: KMS20_JCRB cell viability assay (AID 1918973). Also: nearly all actives have a fitted effect of over 45% in size. The procedure, abridged: as §1
Experiment [4] in a line: Quantitative High-Throughput drug screen in 47 multiple myeloma cell lines against the NCATS MIPE library collection: KMS26_JCRB cell viability assay (AID 1918975). Also: nearly all actives have a fitted effect of over 45% in size. The procedure, abridged:
as §2

Experiment [5] is described as follows: Quantitative High-Throughput drug screen in 47 multiple myeloma cell lines against the NCATS MIPE library collection: MOLP8_DSMZ cell viability assay (AID 1918977). Also: nearly all actives have a fitted effect of over 45% in size. The procedure, abridged:
(§3)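 500 cells/well per myeloma line exposed to pinned MIPE 4.0 compounds for 48 h at 37 °C, 5% CO2. Viability read as ATP by CellTiter-Glo luminescence, normalised to DMSO-only (100%) and media-only (0%) wells.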

Experiment [6] can be described thus: Quantitative High-Throughput drug screen in 47 multiple myeloma cell lines against the NCATS MIPE library collection: NCIH929_DSMZ cell viability assay (AID 1918978). Also: nearly all actives have a fitted effect of over 35% in size. The procedure, abridged: as §3
The nature of experiment [7]: Quantitative High-Throughput drug screen in 47 multiple myeloma cell lines against the NCATS MIPE library collection: MM1S_ATCC cell viability assay (AID 1918980). Also: nearly all actives have a fitted effect of over 45% in size. The procedure, abridged: as §3
Experiment [8] is described as follows: Quantitative High-Throughput drug screen in 47 multiple myeloma cell lines against the NCATS MIPE library collection: KMS28PE_JCRB cell viability assay (AID 1918983). Also: nearly all actives have a fitted effect of over 35% in size. The procedure, abridged: as §3
Experiment [9] in a line: Quantitative High-Throughput drug screen in 47 multiple myeloma cell lines against the NCATS MIPE library collection: L363_DSMZ cell viability assay (AID 1918984). Also: nearly all actives have a fitted effect of over 40% in size. The procedure, abridged:
as §3

Experiment [10] can be described thus: Quantitative High-Throughput drug screen in 47 multiple myeloma cell lines against the NCATS MIPE library collection: OCIMY7_PLB cell viability assay (AID 1918987). Also: nearly all actives have a fitted effect of over 65% in size. The procedure, abridged:
as §3

Experiment [11] can be described thus: Quantitative High-Throughput drug screen in 47 multiple myeloma cell lines against the NCATS MIPE library collection: OCIMY5_PLB cell viability assay (AID 1918988). Also: nearly all actives have a fitted effect of over 65% in size. The procedure, abridged:
as §3

Experiment [12] can be described thus: Quantitative High-Throughput drug screen in 47 multiple myeloma cell lines against the NCATS MIPE library collection: KMS12PE_JCRB cell viability assay (AID 1918972). Also: nearly all actives have a fitted effect of over 30% in size. The procedure, abridged:
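Myeloma cell lines, 500 cells per well, exposed to MIPE 4.0 library compounds for 48 h at 37C, 5% CO2. Viability from ATP by CellTiter-Glo luminescence; normalised to DMSO (100%) and media-only (0%) wells.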

Experiment [13] in a line: Quantitative High-Throughput drug screen in 47 multiple myeloma cell lines against the NCATS MIPE library collection: MM1R_ATCC cell viability assay (AID 1918981). Also: nearly all actives have a fitted effect of over 35% in size. The procedure, abridged:
as §3

Experiment [14] is described as follows: Quantitative High-Throughput drug screen in 47 multiple myeloma cell lines against the NCATS MIPE library collection: LP1_DSMZ cell viability assay (AID 1918982). Also: nearly all actives have a fitted effect of over 35% in size. The procedure, abridged:
as §3

Experiment [15] is described as follows: Quantitative High-Throughput drug screen in 47 multiple myeloma cell lines against the NCATS MIPE library collection: MMM1_PLB cell viability assay (AID 1918976). Also: nearly all actives have a fitted effect of over 35% in size. The procedure, abridged:
as §3

The nature of experiment [16]: Quantitative High-Throughput drug screen in 47 multiple myeloma cell lines against the NCATS MIPE library collection: KMS34_JCRB cell viability assay (AID 1918985). Also: nearly all actives have a fitted effect of over 40% in size. The procedure, abridged: as §3
A short description of experiment [17]: Quantitative High-Throughput drug screen in 47 multiple myeloma cell lines against the NCATS MIPE library collection: H1112_PLB cell viability assay (AID 1918967; also: nearly all actives have a fitted effect of over 30% in size). The procedure, abridged:
as §1

The nature of experiment [18]: Quantitative High-Throughput drug screen in 47 multiple myeloma cell lines against the NCATS MIPE library collection: OCIMY1_PLB cell viability assay (AID 1918979). Also: nearly all actives have a fitted effect of over 35% in size. The procedure, abridged: as §3
Experiment [19] is described as follows: Quantitative High-Throughput drug screen in 47 multiple myeloma cell lines against the NCATS MIPE library collection: KMS21BM_JCRB cell viability assay (AID 1918974). The conditions noted are these: ATP luminescence, 48 h; viability: at 45.8 µM (top of the series). The procedure, abridged: as §1
The nature of experiment [20]: Quantitative High-Throughput drug screen in 47 multiple myeloma cell lines against the NCATS MIPE library collection: KMS27_JCRB cell viability assay (AID 1918970). Also: nearly all actives have a fitted effect of over 30% in size. The procedure, abridged:
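Myeloma cells (500 per well) were exposed to MIPE 4.0 compounds for 48 h at 37 °C, 5% CO2; viability was read as ATP luminescence with CellTiter-Glo, normalized to DMSO-only (100%) and media-only (0%) wells.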

Inconclusive results are not listed. Active and inactive are the calls of the source. Calls follow the shape of the dose curve; as a rule, active = well fitted curve in the direction sought with a large enough effect; inconclusive = small, poorly fitted or top-dose-only effect, or another doubt; inactive = no such curve, though single readings can be large; an effect the other way counts as inactive or inconclusive.
Potency is read from the fitted curve at half-maximal effect.

As for `CNS(=O)(=O)CCc1ccc2[nH]cc(C3CCN(C)CC3)c2c1`, the Potency in experiment [1] was 0.935 µM (active); in experiment [2] it was 2.64 µM (active); in experiment [3], 935 nM (active); in [4] it was 2.96 µM (active); in experiment [6] it was 0.332 µM (active); in experiment [7] it was 0.469 µM (active). The results for the Potency in experiment [9], in [10] and in experiment [11] were 23.5 µM (active), 332 nM (active) and 1.18 µM (active), respectively. Moreover, the Potency entry in [5] and in experiment [8] was “inactive” throughout.
Turning to `CC(C)OC(=O)OCOP(=O)(CO[C@H](C)Cn1cnc2c(N)ncnc21)OCOC(=O)OC(C)C`, the Potency was 14.8 µM (active) in [1]; 7.43 µM (active) in experiment [2]; 29.6 µM (active) in experiment [12]; 23.5 µM (active) in experiment [7]; 11.8 µM (active) in experiment [13]; 3.72 µM (active) in experiment [11]. Also, the Potency entry in experiment [14] was “inactive”.
With `COC(=O)Nc1nc2ccc(S(=O)c3ccccc3)cc2[nH]1` (stereo not given), the Potency in experiment [1] was 16.6 µM (active); in [16], 23.5 µM (active); in [10] it was 7430 nM (active); in experiment [11], 16.6 µM (active). Besides, the Potency result in experiment [4] and in experiment [15] was “inactive” in each case.
Consider `Cc1cccc(N(C)C(=S)Oc2ccc3ccccc3c2)c1`, for which the Potency result in experiment [17], in [2], in [4], in experiment [6], in experiment [18] and in experiment [13] was “inactive” throughout. In addition, the Potency entry in experiment [16] is “inactive”.
Regarding `COC(=O)Nc1nc2ccc(Sc3ccccc3)cc2[nH]1`, the Potency in experiment [2] is 2.35 µM (active); in experiment [12], 0.833 µM (active); in experiment [19], 0.59 µM (active); in experiment [4], 18.7 µM (active); in [15], 18.7 µM (active); in experiment [6], 8.33 µM (active). Further, the Potency in experiment [18] is 3.32 µM (active); in experiment [7] it was 2.09 µM (active); in [13], 4.18 µM (active); in [14], 2.35 µM (active); in experiment [8], 5.26 µM (active); in [9], 0.469 µM (active). Further, the results for the Potency in experiment [16], in experiment [10] and in experiment [11] were 2.96 µM (active), 209 nM (active) and 1.18 µM (active), respectively.
Take `CCN(CC)CC#CCOC(=O)C(O)(c1ccccc1)C1CCCCC1` (stereo not given): the Potency entry in experiment [17], in [2], in experiment [5], in experiment [6], in [18] and in [13] was “inactive” in each case. Besides, the Potency result in [8] and in [16] was “inactive” throughout. In addition, the figures for the Potency in experiment [12] and in experiment [19] were 26.4 µM (active) and 4.69 µM (active), respectively.
On to `CCN1CCCC1CNC(=O)c1cc(S(N)(=O)=O)ccc1OC` (stereo not given), for which the Potency in [1] is 2.09 µM (active). Also, the Potency result in experiment [12], in experiment [4], in experiment [15], in experiment [6], in experiment [18] and in experiment [13] was “inactive” throughout. Besides, the Potency entry in experiment [14], in experiment [9] and in experiment [16] was “inactive” in each case.
In the case of `CC(C)C[C@H](NC(=O)[C@H](CCc1ccccc1)NC(=O)CN1CCOCC1)C(=O)N[C@@H](Cc1ccccc1)C(=O)N[C@@H](CC(C)C)C(=O)[C@@]1(C)CO1`, the Potency in experiment [1] is 0.001 µM (active); in [20], 1 nM (active); in [2] it was 0.0053 µM (active); in experiment [12], 0.001 µM (active); in experiment [4], 0.0132 µM (active); in experiment [15], 0.0833 µM (active). Besides, the Potency is 1.9 nM (active) in [5]; 0.001 µM (active) in [6]; 0.0093 µM (active) in experiment [18]; 0.0023 µM (active) in [7]; 0.0037 µM (active) in [13]; 0.0093 µM (active) in experiment [14]. The Potency was 0.001 µM (active) in experiment [9], 0.0059 µM (active) in [16], 11.8 nM (active) in experiment [10] and 0.0033 µM (active) in experiment [11].
For `O=S(=O)(c1cccc2cnccc12)N1CCCNCC1`, the Potency in [17] is 16.6 µM (active). The Potency result in [12], in [3], in [18], in experiment [13] and in [14] was “inactive” each time.
Regarding `OCc1ccc(-c2nn(Cc3ccccc3)c3ccccc23)o1`, the Potency in [1] was 9.35 µM (active); in experiment [2], 10.5 µM (active); in experiment [3], 1870 nM (active); in [15], 1.05 µM (active); in experiment [6] it was 14.8 µM (active); in experiment [7] it was 4.18 µM (active). In addition, the Potency in experiment [13] was 8.33 µM (active); in experiment [11] it was 16.6 µM (active). Also, the Potency result in experiment [20], in experiment [18], in [9] and in experiment [16] was “inactive” throughout.
With `NC(N)=NC(N)=NCCc1ccccc1`, the Potency was 5.26 µM (active) in experiment [1]; 10.5 µM (active) in experiment [2]; 3.32 µM (active) in experiment [19]; 5.26 µM (active) in experiment [15]; 2.96 µM (active) in experiment [7]; 16.6 µM (active) in experiment [13]. Further, the Potency was 5.26 µM (active) in [8], 14.8 µM (active) in experiment [9], 1.66 µM (active) in experiment [16] and 13.2 µM (active) in experiment [11].
Consider `CC(C)(Sc1cc(C(C)(C)C)c(O)c(C(C)(C)C)c1)Sc1cc(C(C)(C)C)c(O)c(C(C)(C)C)c1`, for which the Potency entry in [20], in experiment [2], in experiment [4], in experiment [5], in experiment [13] and in experiment [14] was “inactive” throughout. The Potency result in [8], in experiment [16] and in experiment [11] was “inactive” throughout. Further, the Potency in experiment [7] was 4.18 µM (active).
